A number with no mark means an inactive call. Activity calls are given as the source filed them.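 The calls were made as follows: active = inhibition above 50%; inactive = the rest.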
Assay: HepG2 cytotoxicity, primary screen, cytotoxicity control for P. falciparum antimalarial project, cell-based, ATP luminescence (AID 2303);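 also: 0% = DMSO wells and 100% = digitonin-killed cells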
Details: HepG2 viability, 24-48 h, at 10 µM, active compounds read high

| SMILES | inhibition |
| --- | --- |
| CC(=O)Nc1ccc(C(=O)Nc2cccc(-c3csc(-c4nc5ccccc5[nH]4)c3)c2)cn1 | 6% |
| c1nc2nc3c(c(Nc4ccc5c(c4)CCC5)n2n1)CCC3 | -1% |
| Cc1cc(N)c2cc(NC(=O)c3cc(C(F)(F)F)cc(C(F)(F)F)c3)ccc2n1 | 100% (active) |
| Oc1cc2c(cc1CN1CCN(Cc3ccccc3F)CC1)CCC2 | 2% |
| COc1ccc(Cc2c(C)nc3nc(N)nc(N)c3c2C)cc1 | 61% (active) |
| COCCn1c(-c2nc(-c3ccc(F)cc3)cnc2N)nc2ccccc21 | 16% |
| Cc1[nH]c(C)c(-c2ccc(OCCOc3ccc(C(F)(F)F)cn3)cc2)c(=O)c1Br | 25% |
| COc1cccc(OC)c1C(=O)Nc1cccc(-c2nn3ccccc3c2-c2ccnc(Nc3cccc(F)c3)n2)c1 | 3% |
| Cc1cnc2ccc(NS(=O)(=O)c3ccc4c(Cl)cccc4c3)cc2c1N1CCNCC1 | 24% |
| Cc1c(S(=O)(=O)Nc2cccc(CCN3CCCCC3CCN3CCCC3)c2)sc2ccc(Cl)cc12 (centres undefined) | 22% |
| COc1cccc(Cc2c(C)nc3nc(N)nc(N)c3c2C)c1 | 65% (active) |
| COc1ccc(-c2cccc(NC(=O)c3cccc(Cl)c3)c2)cc1CN(C)CCN(C)C | 32% |
| O=C(/C=C/c1ccc(Cl)c(Cl)c1)NCCCCCN1CCC(CCNC(=O)C2(c3ccc(Cl)cc3)CC2)CC1 | 96% (active) |
| O=C(C=Cc1ccc(Cl)c(Cl)c1)NCCCCCN1CCC(CCCNC(=O)[C@@H]2C[C@H]2c2ccccc2)CC1 | 45% |
| N#Cc1cccc(C(=O)Nc2cccc(-c3ccc(CN4CCCC4)cc3)c2)c1 | 11% |
| CN1CCN(c2nsc3ccc(-c4ccc(NC(=O)Nc5cc(C(F)(F)F)ccc5F)cc4)cc23)CC1 | 100% (active) |
| NC(=O)c1ccsc1NC(=O)CNC(c1ccc(F)cc1)c1cccs1 (centres undefined) | 31% |
| CC(C)Nc1nc(NCCc2cnc[nH]2)nc(Nc2ccc(Oc3ccccc3)cc2)n1 | -3% |
| c1ccc(-c2cc(NCCCCNc3cc(-c4ccccc4)nc4ccccc34)c3ccccc3n2)cc1 | 70% (active) |
| CCOC(=O)c1c(C)n(-c2ccccc2)c2ccc(O)cc12 | -7% |

| SMILES | inhibition |
| --- | --- |
| CC(C)Nc1nc(NCCc2cnc[nH]2)nc(NCc2cccc3ccccc23)n1 | 4% |
| CCc1cn2c3c(cc(C(=O)N[C@@H](Cc4ccccc4)[C@H](O)CNC4CC4)cc13)N(CC)S(=O)(=O)CC2 | 13% |
| Fc1ccc2nc(-c3ccc(-c4ccc(CNCCc5cccnc5)cc4)s3)[nH]c2c1 | 40% |
| COc1cc(Cc2cnc(N)nc2N)cc(OC)c1OCCCCC(=O)O | -4% |
| O=C(N[C@H]1CCN(Cc2ccc(OC3CCN(Cc4ccccc4)CC3)c(Br)c2)C1)c1ccc(Cl)c(Cl)c1 | 55% (active) |
| O=C(NCC1CCN(C/C=C/c2ccccc2)CC1)Nc1ccc(Oc2ccccc2)cc1 | 40% |
| COc1cccc2cc(C(=O)N[C@@H](CC(C)C)C(=O)N[C@H](/C=N/N(C)C(=O)OC(C)(C)C)CC(=O)OC(C)(C)C)oc12 | 5% |
| CN1CCC(c2cc3c(cc2Br)CCN3C(=O)Nc2ccc(-c3ccncc3)c(Cl)c2)CC1 | 26% |
| Cc1[nH]nc2cc(Nc3ccnc(Nc4ccc(CN5CCOCC5)cc4)n3)ccc12 | 22% |
| CCC(C)NC(=O)CN1CN(c2ccccc2)C2(CCN(C(=O)c3ccc(C(C)(C)C)cc3)CC2)C1=O (centres undefined) | -6% |
| c1ccc(-c2nc(Nc3nc4ccccc4[nH]3)[nH]c2-c2ccccc2)cc1 | 14% |
| Cc1ccc2c(c1[N+](=O)[O-])N=NCC2Oc1ccccc1 (centres undefined) | 16% |
| COc1ccc(-c2cnc3[nH]cc(-c4ccc(C(=O)O)cc4)c3c2)cn1 | 35% |
| c1ccc(CCNCc2ccc(-c3cccc(-c4nc5ccccc5[nH]4)c3)cc2)nc1 | 36% |
| O=C(Nc1ccc(-c2cccc(-c3nc4ccccc4[nH]3)c2)cc1)Nc1ccsc1 | 56% (active) |
| COc1ccc2ncc(C#N)c(CCN3C[C@H](CNCc4ccccc4)[C@H](O)C3)c2n1 | 3% |
| Oc1ccc2c(CNCCc3ccccc3)c(O)ccc2c1CNCCc1ccccc1 | 24% |
| NC1=NC(c2ccccc2)N(OCc2ccccc2)C(N)=N1 (centres undefined) | 5% |
| O=C(Nc1ccc2c(c1)CCN2C1CCN(Cc2ccc(F)cc2Cl)C1)c1ccco1 (centres undefined) | 4% |
